Laboratory results taken from PubChem BioAssay AID623992 (NMMLSC, 2012).
Entries with a potency or affinity are not part of this list. Activity calls are given as the source filed them.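 Rule for the calls: active = compounds whose fitted half-maximal effective concentration for blocking dye efflux is below 100 µM; inactive = the rest.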

biological target: Benomyl/methotrexate resistance protein (Candida albicans) (UniProt P28873); assay: Candida albicans Mdr1 pump blockade titration – singleplex, Cherry Pick2 set, dose response (AID 623992); conditions: S. cerevisiae AD/CaMDR1, Nile Red efflux, flow cytometry; series mostly up to 100 µM
Sequence (P28873 whole entry, looked up): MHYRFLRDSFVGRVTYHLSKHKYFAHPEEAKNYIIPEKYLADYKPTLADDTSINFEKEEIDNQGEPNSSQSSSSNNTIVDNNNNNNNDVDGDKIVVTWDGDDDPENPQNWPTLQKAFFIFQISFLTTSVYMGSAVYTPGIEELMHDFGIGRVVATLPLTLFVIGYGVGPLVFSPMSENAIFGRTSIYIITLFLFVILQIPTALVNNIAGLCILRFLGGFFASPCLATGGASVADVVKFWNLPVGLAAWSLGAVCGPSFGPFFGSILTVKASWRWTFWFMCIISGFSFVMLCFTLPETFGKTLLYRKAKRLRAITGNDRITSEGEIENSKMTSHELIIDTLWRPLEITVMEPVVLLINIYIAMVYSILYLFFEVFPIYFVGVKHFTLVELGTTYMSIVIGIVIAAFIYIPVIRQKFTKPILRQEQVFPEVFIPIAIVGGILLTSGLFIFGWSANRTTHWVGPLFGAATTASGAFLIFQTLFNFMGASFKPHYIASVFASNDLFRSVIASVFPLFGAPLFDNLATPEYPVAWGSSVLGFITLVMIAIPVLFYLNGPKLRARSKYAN

outcome, inactive:
Cc1cccc2sc(N(CCCN(C)C)C(=O)c3ccc(Cl)s3)nc12, O=C(NCCc1ccc(Cl)cc1)C1CCC(CNc2nc(=S)[nH]c3ccccc23)CC1 (stereo not given), CCCCCc1cc(=O)oc2c(C(CCN3CCCC(C)C3)c3ccc(N(C)C)cc3)c(OC)cc(OC)c12 (stereo not given), Cc1cc(C)c2sc(N(CCCN(C)C)C(=O)c3ccc(Br)s3)nc2c1, COc1ccc(C(=O)NC2CC(C)(C)Cc3c2cnn3-c2ccccc2)c(OC)c1 (stereo not given), O=C(c1ccc2c(c1)OCO2)N1CCC2(CC1)Oc1ccc(F)cc1C(=O)C21CC(c2ccc(Cl)cc2)=NO1 (stereo not given), Cc1ccc(-c2c[n+](CC(=O)N3c4ccccc4Sc4ccccc43)c3n2CCC3)cc1, COc1ccc2sc(-c3ccccc3OC)c(-c3ccc(OCCN(C)C)cc3)c2c1, O=C(NCCC1=CCCCC1)C1CCC(CNc2nc(=S)[nH]c3ccccc23)CC1 (stereo not given), Cc1ccc(O)c(C(=O)c2cnc3c(c2)CN(CCC(C)C)C(=O)N3)c1, CC(C)C(=O)N1CCC2(CC1)Oc1ccc(F)cc1C(=O)C21CC(c2ccc(Cl)cc2)=NO1 (stereo not given), O=C(C1CCCN(c2ncnc3c2nc2n3CCCCC2)C1)N1CCN(c2ccccc2F)CC1 (stereo not given), COc1ccc(CN2C(=O)C(C)Nc3ncnc(N4CCN(c5ccccc5)CC4)c32)cc1 (stereo not given), OCCN1CCN(CC/C=C2/c3ccccc3Sc3ccc(C(F)(F)F)cc32)CC1, COc1cc(OC)c2ccc(=O)oc2c1C(CCN1CCCCC1)c1ccc(N(C)C)cc1 (stereo not given), NC1=NC[C@H](Cc2ccc(O)cc2)N1CCCCC1CCCCC1, NC1=NC[C@H](Cc2ccc(O)cc2)N1CCc1cc(C(F)(F)F)cc(C(F)(F)F)c1, O=C(C[n+]1cc(-c2ccccc2)n2c1CCC2)N1c2ccccc2Sc2ccccc21, COc1ccc2c(c1)OC[C@H]1[C@H]2N2C(=O)c3ccc(C)cc3NC(=O)[C@@]2(C)[C@H]1c1ccccc1, COc1ccc(CCOC(=O)c2ccc(N)c([N+](=O)[O-])c2)cc1, N#CC(C(=O)NCc1ccccc1)c1nc2ccccc2nc1N1CCCC1 (stereo not given), COc1ccc(-c2sc3ccccc3c2-c2ccc(OCCN(C)C)cc2)cc1, O=C(CSc1nnc(Cc2cccs2)n1Cc1ccco1)Nc1cccc(Cl)c1, COc1ccc(C2CC(c3cccc(OC)c3)=NN2c2ccc(S(N)(=O)=O)cc2)cc1 (stereo not given), Cc1ccc(CN2C(=O)C(CC(C)C)Nc3ncnc(N4CCN(c5ccccc5)CC4)c32)cc1 (stereo not given), CCC(=O)N1CCN(c2ccc(Cl)cc2NC(=O)c2ccc3c(c2)OCCO3)CC1, COc1cccc(N2CCN(C(=O)C3CCCN(c4ncnc5c4nc4n5CCCCC4)C3)CC2)c1 (stereo not given), O=C(C1CCCN(c2ncnc3c2nc2n3CCCCC2)C1)N1CCN(c2ccccc2)CC1 (stereo not given), NC1=NC[C@@H](Cc2ccc(O)cc2)N1CCCCC1CCCCC1, CC(C)C(=O)N1CCC2(CC1)Oc1ccc(F)cc1C(=O)C21CC(c2ccccc2)=NO1 (stereo not given)
